# Compound activity (PubChem)
# CYP2C9 inh: inhibitors of human CYP2C9; P11712; CYP2C9 Supersomes, luciferin-H conversion, luminescence; inhibition, % at 5 µM; 20% of 96,000 active; AID 777;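 active = blocking of liver enzyme CYP2C9 beyond about 50% at 5 µM, limit read from the data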
# CYP2C19 act: cytochrome P450 2C19 (human) activation. recombinant CYP2C19, luciferin-H EGE luminescence; active compounds read high; 0 = fully inhibited enzyme, 1 = untreated enzyme. activation factor at 5 µM. 96,000 tested, under 10 active;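 active = activation factor of at least 2 at 5 µM in the primary screen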;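 note: 0 = wells with 2.5 mM tranylcypromine and 1 = vehicle-only wells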
# PLAP activator: activates human placental alkaline phosphatase; P05187; purified PLAP enzyme, luminescent substrate read-out; active compounds read high; 1.2% of 96,000 active; activation fold at 20 µM; in the data active = activation fold above about 2
# Target sequence (P05187 whole entry, looked up): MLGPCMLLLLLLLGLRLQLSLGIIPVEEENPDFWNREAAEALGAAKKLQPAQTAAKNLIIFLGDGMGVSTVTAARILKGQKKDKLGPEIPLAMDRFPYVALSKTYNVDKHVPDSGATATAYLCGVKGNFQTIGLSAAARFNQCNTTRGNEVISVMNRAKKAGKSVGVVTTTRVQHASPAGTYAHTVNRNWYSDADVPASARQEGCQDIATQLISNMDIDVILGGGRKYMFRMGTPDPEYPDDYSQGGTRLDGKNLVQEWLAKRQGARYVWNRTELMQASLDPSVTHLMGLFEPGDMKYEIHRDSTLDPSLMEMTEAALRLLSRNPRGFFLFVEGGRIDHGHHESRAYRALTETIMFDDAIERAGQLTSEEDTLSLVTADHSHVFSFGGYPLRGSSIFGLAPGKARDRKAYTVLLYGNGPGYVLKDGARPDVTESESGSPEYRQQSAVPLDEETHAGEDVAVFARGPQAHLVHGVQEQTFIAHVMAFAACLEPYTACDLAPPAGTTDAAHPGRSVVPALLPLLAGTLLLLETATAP
# CYP2C19 inhib: blocks human cytochrome P450 2C19; CYP2C19 Supersomes, luciferin-H EGE luminescence, 30 min; 21% of 96,000 active; P33261; inhibition, % at 5 µM; AID 778;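 active = CYP2C19 inhibition above a set limit at 5 µM in the primary screen, cut at about 50% in these data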;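 note: plate controls were negative control wells for no effect and 2.5 mM tranylcypromine positive control for full effect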
# CYP2C9 act: CYP2C9 (human) activation; P11712; recombinant CYP2C9, luciferin-H conversion, luminescence; active compounds read high; factor 1 = untreated enzyme, 0 = blocked; activation factor at 5 µM; 1.4% of 96,000 active;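 active = activation factor of 2 or more for CYP2C9 at a 5 µM dose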;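 note: 0 = sulfaphenazole-blocked wells and 1 = vehicle-only wells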
# An asterisk follows results filed as active. In the library only some 31% were active in any assay of this set; here they are far more common.
SMILES,CYP2C9 inh,CYP2C19 act,PLAP activator,CYP2C19 inhib,CYP2C9 act
COc1ccc(OC)c(C(C(=O)NCc2ccco2)N(C(=O)Cn2nnc3ccccc32)C2CC2)c1 (stereo not drawn),9,0.5,1,49,0.9
CN(Cc1nc(-c2cccnc2)no1)S(=O)(=O)c1ccccc1,15,0.3,0.9,74*,0.9
CCCOc1ccc(-c2nnc(-c3ccncc3)o2)cc1,89*,0,1.1,99*,0.1
O=C(Nc1nc2ccccc2n1CCN1CCCC1)C1CCCCC1,3,0.9,2.6*,6,1
Cc1cc2c(c(=O)n1Cc1cccnc1)C(Cc1ccccc1)C(C#N)=C(N)O2 (stereo not drawn),68*,0.3,0.8,74*,0.3
CCc1ccc(N2C(=O)c3sc4nnc(-c5ccccc5)c(=O)n4c3C2=O)cc1,64*,0.9,1.5,14,0.4
N#CCC(=O)N/N=C/c1ccc(Sc2nc3ccccc3s2)o1,18,0.2,1.2,78*,0.8
COc1cc2c(cc1OC)CN(C(C)C(=O)Nc1ccc(NC(C)=O)cc1)CC2 (stereo not drawn),31,0.8,1.4,18,0.7
COc1cc(C(=O)Nc2ccc(S(=O)(=O)N3CCc4ccccc43)cc2)cc(OC)c1OC,91*,0.5,1.6,50,0.1
N#Cc1c(NC(=S)NC(=O)Cc2cccs2)sc2c1CCCCC2,89*,0.7,1.1,28,0.1
CN(CC(=O)Nc1ccccc1C(=O)N1CCCC1)S(=O)(=O)c1ccc(Cl)cc1,45,0.8,1.2,18,0.6
O=C(Nc1ccccc1-c1nnc(SCc2ccccc2)o1)c1ccccc1,79*,0.8,0.9,16,0.2
C=CCSC1=Nc2sccc2C2=NC(=O)CN12,-6,0.7,1.5,35,1.1
O=C(O)c1ccccc1NCc1ccncc1,76*,1,1,1,0.2
C=CCOC(=O)C1=C(C)NC(SCC(=O)Nc2ccccc2)=C(C#N)C1c1ccco1 (stereo not drawn),72*,0.4,1.1,60*,0.3
O=S(=O)(N1CCCCC1)N1CCCN(S(=O)(=O)N2CCCCC2)CC1,50*,0.7,1.3,25,0.5
Cc1ccc(S(=O)(=O)N(CC(=O)Nc2cccc([N+](=O)[O-])c2)C2CCCCC2)cc1,92*,0.8,1,19,0.1
Cc1cccc(N2C(=O)c3cccc4c(N(C)CCO)ccc(c34)C2=O)c1,7,0.7,0.8,26,0.9
COCCN(CC(=O)NCc1ccc(F)cc1)C(=O)CCC(=O)Nc1ccccn1,-2,1,1.2,0,1
Cc1ccc(C2OCC3(CO)COC(c4ccc(C)cc4)N23)cc1 (stereo not drawn),41,0.3,1.3,72*,0.6
CCc1ccc(CCC(=O)Nc2ccc(C)cc2C)o1,-30,0.2,1.1,79*,1.3
CCn1c(SCC(=O)NC2CCCCC2C)nnc1-c1ccc(OC)cc1 (stereo not drawn),68*,0.3,1.5,71*,0.3
CCS(=O)(=O)NCCc1csc(C)n1,-4,1.1,1.1,-8,1
CCOC(=O)NC(Nc1nc2ccccc2s1)(C(=O)OCC)C(F)(F)F (stereo not drawn),83*,0.1,1.1,93*,0.2
Cc1cc(-c2c(C)n([O-])c(C)c(C)[n+]2=O)ccc1F,-8,0.8,1,24,1.1
SMILES,CYP2C9 inh,CYP2C19 act,PLAP activator,CYP2C19 inhib,CYP2C9 act
CC(C)CC(c1nnnn1C(C)C)N1CCN(c2cccc(Cl)c2)CC1 (stereo not drawn),36,0.9,1.6,8,0.6
C/C(N)=C(/C#N)C(=O)COC(=O)CSc1ccccc1,40,0.5,1.6,48,0.6
CCCC(=Nc1ccc(N)cc1)C1=C(O)C(C(=O)OC)C(C)(C)CC1=O (stereo not drawn),41,0.7,1,31,0.6
CCOC(=O)CC(N)c1ccc2c(c1)OCO2 (stereo not drawn),8,0.5,0.9,52*,0.9
CC1=CCC2C(=O)N(Cc3ccccc3)C(=O)C2C1 (stereo not drawn),32,0.6,1.1,40,0.7
O/N=C(\c1ccc(Cl)cc1Cl)c1ncc(C(F)(F)F)cc1Cl,74*,0.1,1.2,93*,0.3
CCC1CCCCN1Cc1ccc(OC)c(C)c1C (stereo not drawn),6,0.8,0.9,18,0.9
C(#Cc1ccc(C#CCN2CCOCC2)cc1)CN1CCOCC1,-15,1.1,1.8,-10,1.1
COc1cc(NC(=O)CSc2nnc(-c3ccncc3)n2C2CCCCC2)ccc1NC(=O)c1ccco1,72*,0.4,1.6,62*,0.3
C=CCC(NC(C)c1ccccc1)c1ccco1 (stereo not drawn),20,1,1.1,0,0.8
CCc1ccc(N(C(=O)CNC(=O)c2cccs2)C(C(=O)NC(C)(C)C)c2cc(OC)c(OC)c(OC)c2)cc1 (stereo not drawn),41,0.6,1.3,36,0.6
CC(=O)c1ccc(NC(=O)/C(=C\c2ccccc2)NC(=O)/C=C/c2ccccc2)cc1,53*,0.9,1.4,12,0.5
COc1ccc(Nc2nc(NCc3ccco3)nc(N/N=C/c3ccccc3)n2)cc1,61*,1,1,-5,0.4
O=C(NC1CCCCC1)C1CCN(c2cnccn2)CC1,-47,1.1,0.8,-9,1.5
CC(C)(C)NC(=O)CCC1COc2ccccc2O1 (stereo not drawn),21,0.7,0.8,33,0.8
COc1ccc(C(C(O)C(=O)c2c[nH]c3ccccc23)N2CCN(c3ccc(OC)cc3)CC2)cc1 (stereo not drawn),9,1.1,1.4,-5,0.9
COc1ccc(NC(=S)Nc2ccccc2F)c(OC)c1,-14,0.5,0.9,47,1.1
O=C(CN1C(=O)CSC1=O)c1ccccc1,13,1,1,1,0.9
COc1cccc(NC(=O)CC2C(=O)NC3CCCCC3N2C(=O)c2ccc(F)cc2)c1 (stereo not drawn),50,0.8,1.6,18,0.5
O=C(c1ccccc1)n1nnc2ccccc21,-26,1.2,1.1,-18,1.3
Cc1ccc(-n2nc(C)c3c2OC(N)=C(C#N)C3c2ccc(F)cc2)cc1 (stereo not drawn),6,0.9,0.9,10,0.9
CCOC(=O)N1CCC(NS(=O)(=O)c2cc(Br)cc3c2N(C(=O)CC)CC3)CC1,3,0.8,1.2,21,1
Cc1cccc(C(=O)NNC(=O)C2CCCO2)c1 (stereo not drawn),-20,1.1,1.7,-5,1.2
CC(C)(C)C(=O)N1CCN(c2ccc([N+](=O)[O-])c(NCC3CCCO3)c2)CC1 (stereo not drawn),22,0.9,1,9,0.8
O=C1c2ccccc2C(=O)N1CCSc1nnc(-c2ccco2)n1Cc1ccccc1,65*,0,1.2,97*,0.3
COc1cc(C2NC(=O)c3ccccc3O2)cc(OC)c1OC (stereo not drawn),38,0.1,1.1,94*,0.6
